# Screening results: PubChem BioAssay, National Center for Advancing Translational Sciences (NCATS)
# IL-1B inflam inh: qHTS for Inhibitors of Inflammasome Signaling: IL-1-beta AlphaLISA Primary Screen. AID 743279, 2014. activity change, % at 57.5 µM. actives 4.7% (n = 360,000). THP-1 LPS/ATP IL-1B secretion, AlphaLISA, 16 h; active compounds read low; in the data active means activity change below about -50%; inconclusive means mostly about -30% to -49%; further: on the % scale 0 is the no-effect control and ±100 the full control effect
#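 Secreted IL-1B measured by AlphaLISA bead assay after 16 h compound exposure of THP-1 cells; compounds (final up to 57.5 uM) added 1 h before LPS (250 ng/mL) and ATP (1.25 mM) stimulation; lower signal means less secretion.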
# USP2a block: qHTS Assay for Inhibitors of Ubiquitin-specific Protease USP2a Using CHOP2 as the Reporter. Ubiquitin carboxyl-terminal hydrolase 2 (Homo sapiens), O75604. USP2 core, Ub-CHOP2 coupled fluorogenic reporter, 485/531. Potency, µM (series often up to 38.3 µM), without a hit: top-dose activity change, negative = inhibition, usual class: inhibitors. actives 0.01% (n = 330,000). AID 463254, 2010;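 further: potency means the concentration at half of the fitted maximal effect; plate controls were DMSO wells for no effect and full inhibition by NEM control for full effect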
#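 Cell-free coupled assay: 10nM USP2 core preincubated 30min RT with compound in Tris-HCl pH 8.0/CaCl2/CHAPS buffer, then 25nM Ub-CHOP2 and 25nM reporter substrate; fluorescence (Ex 485/Em 531) read after 60min RT, normalized to NEM inhibition, concentration-response curves fitted.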
# USP1 inh: Inhibitors of USP1/UAF1: Primary Screen. Ubiquitin carboxyl-terminal hydrolase 1 (Homo sapiens), O94782. recombinant USP1/UAF1, Ub-Rhodamine cleavage fluorescence. Potency, µM (titrated, usually from 57.1 µM), for inactives: at the top dose activity change, negative = inhibition, most hits filed as inhibitors. actives 0.23% (n = 390,000). AID 743255, 2014; further: potency means the concentration at half of the fitted maximal effect; on the % scale 0 is the no-effect control and ±100 the full control effect; nearly all actives have a fitted effect of over 60% in size
# Target sequence (O94782 whole entry, looked up): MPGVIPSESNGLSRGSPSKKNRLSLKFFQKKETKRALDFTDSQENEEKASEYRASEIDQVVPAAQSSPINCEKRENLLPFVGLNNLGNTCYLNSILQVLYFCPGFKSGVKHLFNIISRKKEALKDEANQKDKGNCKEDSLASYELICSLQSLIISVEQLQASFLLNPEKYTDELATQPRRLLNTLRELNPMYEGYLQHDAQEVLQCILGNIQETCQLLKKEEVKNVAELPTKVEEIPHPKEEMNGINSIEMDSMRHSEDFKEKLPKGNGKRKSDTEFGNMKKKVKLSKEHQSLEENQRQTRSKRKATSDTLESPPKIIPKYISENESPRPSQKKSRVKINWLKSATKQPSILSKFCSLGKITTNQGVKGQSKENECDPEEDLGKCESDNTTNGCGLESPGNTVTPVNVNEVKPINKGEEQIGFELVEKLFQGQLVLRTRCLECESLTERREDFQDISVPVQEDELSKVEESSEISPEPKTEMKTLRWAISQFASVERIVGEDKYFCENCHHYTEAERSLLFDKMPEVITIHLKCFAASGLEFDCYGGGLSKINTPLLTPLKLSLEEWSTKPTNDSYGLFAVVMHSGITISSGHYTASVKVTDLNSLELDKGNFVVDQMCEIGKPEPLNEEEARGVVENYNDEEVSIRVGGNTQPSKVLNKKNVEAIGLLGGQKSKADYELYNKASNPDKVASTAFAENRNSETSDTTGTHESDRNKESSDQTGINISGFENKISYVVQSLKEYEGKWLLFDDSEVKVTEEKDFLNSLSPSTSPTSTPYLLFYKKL
#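 USP1/UAF1 complex (1 nM) preincubated 15 min at room temperature with compound, then Ub-Rho substrate (150 nM final) added. Kinetic fluorescence at 480/540 nm over 6 reads at 60 s intervals; 50 mM HEPES pH 7.8, 0.5 mM EDTA, 0.1 mg/ml BSA, 1 mM TCEP, 0.01% Tween-20.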
# ATXN2 expr inh: Primary qHTS for Inhibitors of ATXN expression; HEK-293 ATXN2-luciferase reporter, luminescence, 24 h; Potency, µM (doses to about 57 µM), inactives show at the top dose activity change, negative = inhibition, hits mostly inhibitors; actives 0.72% (n = 360,000); AID 1745845, 2022; further: potency means the concentration at half of the fitted maximal effect; on the % scale 0 is the no-effect control and ±100 the full control effect; nearly all actives have a fitted effect of over 55% in size
#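 qHTS (up to 57 uM final) was run with 24 h compound exposure of reporter cells at 37 °C. Each well was multiplexed: SteadyGlo luminescence measured ATXN2-luciferase expression after a fluorogenic Gly-Phe-AFC viability readout (25 uM final).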
# S2 tox: Viability Counterscreen for Primary qHTS for Inhibitors of ATXN expression; S2 cells (HEK-293 line with an ATXN2-luciferase reporter) viability, CellTiter-Fluor protease fluorescence, 24 h; Potency, µM (top dose mostly 56.7 µM), actives largely listed as cytotoxic; actives 0.49% (n = 400,000); AID 651635, 2014; further: potency means the concentration at half of the fitted maximal effect; nearly all actives have a fitted effect of over 40% in size
# * hit, by the source's call; i = inactive; u = inconclusive; x = no result given; [ ] = dose if it differs, or a comment. Compounds with a hit are over-represented: about 4.8% of the library has one in this group of screens. Unless noted, the call rests on the fitted dose curve; in most records, active means well fitted curve in the direction sought with a large enough effect; inconclusive means small, poorly fitted or top-dose-only effect, or another doubt; inactive means no such curve, though single readings can be large; an effect the other way counts as inactive or inconclusive.
SMILES,IL-1B inflam inh,USP2a block,USP1 inh,ATXN2 expr inh,S2 tox
O=c1c2ccccc2nc2n1CCN2Cc1ccc(Cl)cc1,-78*,-2%,-13%,-12%,i
CCOC(=O)N1C/C(=C\c2ccccc2)C(=O)/C(=C/c2ccccc2)C1,u,5%,-20%,x,u
O=S(Cc1ccccc1)CC(O)(c1ccc(Cl)cc1)c1ccc(Cl)cc1 (centres undefined),-59*,-6%,-12%,-7%,i
CCOC(=O)C1(Cc2ccccc2)CCN(Cc2cc(OC)c3c(c2)OCO3)CC1,-83*,-1%,-20%,-19%,i
COc1ccc(/C=C/CN2CCC(C(=O)NC(c3ccc(F)cc3)c3ccc4ccccc4n3)CC2)cc1 (centres undefined),u,x,x,u,35µM*
Cc1ccc(S(=O)(=O)NC(=O)C2(C)CCN2C(=O)Cc2ccc(Cl)cc2Cl)cc1 (centres undefined),-15,x,x,-10%,i
O=C(Cc1ccc(Nc2nc(=S)[nH]c3ccccc23)cc1)NC1CCCCC1,x,-2%,x,x,x
Cc1ccc(NC(=O)c2sc3nc(-c4ccc(F)cc4)cn3c2C)c(C)c1,x,x,-2%,x,x
Cc1cc(C)c2nc(N(CCCN(C)C)C(=O)c3ccc(S(=O)(=O)N4CC(C)OC(C)C4)cc3)sc2c1 (centres undefined),-96*,1%,-7%,-21%,i
O=C(CSc1nc2ccccc2s1)CSc1nc2ccccc2s1,30,0%,u,14%,i
O=C(Nc1ccc2nc(C3CC3)n(Cc3ccc(F)cc3)c(=O)c2c1)c1ccco1,-51*,-1%,-17%,6%,i
Clc1ccc(-c2nnc(NCCN3CCCC3)c3ccccc23)cc1,u,-7%,-23%,u,u
O=C(NC1CCCCC1)C(c1ccc2ncccc2c1)N(Cc1ccccc1)C(=O)c1ccc2c(c1)OCCO2 (centres undefined),-55*,-1%,6%,-16%,u
COc1ccc(O)c(/C=N/NC(=S)NCCc2ccccc2)c1,-97*,-6%,-23%,u,u
COc1ccc(Cl)cc1NC(=O)NCC1CCN(Cc2cc(C)ccc2C)CC1,-56*,1%,-18%,x,u
O=[N+]([O-])c1ccccc1C(O)Cc1ccccn1 (centres undefined),-6,x,-7%,-4%,i
CCCCN(C(=O)CSc1nn(-c2ccc(F)cc2)c(=S)s1)c1c(N)n(CCCC)c(=O)[nH]c1=O,-72*,1%,-3%,-11%,i
CCCCN1C(=O)NC2NC(=O)NC21 (centres undefined),-92*,0%,-13%,4%,i
OCC1(CCOc2ccccc2)CCN(CC2=Cc3cc(Cl)ccc3OC2)CC1,-93*,-11%,-19%,u,i
CC1=C(C(=O)OCC2CCCO2)C(c2ccc(Cl)c(Cl)c2)NC(=O)N1 (centres undefined),-50*,-1%,-11%,-29%,i
CCOP(=O)(OCC)c1nc(-c2ccccc2Cl)oc1N1CCOCC1,6,0%,3%,11%,i
CC(C)N(C(=O)[C@H]1C[C@H](CC(=O)NCC23CC4CC(CC(C4)C2)C3)C(=O)N2CCc3c([nH]c4cc(CCC(=O)N(C)C)ccc34)[C@]12C)C(C)C,-26,-1%,-16%,u,25µM*
O=C1CCC(C(=O)OCC(=O)c2ccccc2)N1 (centres undefined),17,3%,-18%,-14%,i
COc1cccc(NC(=O)Nc2cc(Cl)ccc2C)c1,-76*,-2%,3%,x,i
CCOC(=O)N1CCN(S(=O)(=O)c2ccc(OC)c(Cl)c2Cl)CC1,-3,-1%,-11%,-1%,i
SMILES,IL-1B inflam inh,USP2a block,USP1 inh,ATXN2 expr inh,S2 tox
Cc1ccc(S(=O)(=O)N2CC3C(=O)CC(c4ccccc4)N(S(=O)(=O)c4ccc(C)cc4)C3CC2c2cccc(Cl)c2)cc1 (centres undefined),51,x,x,x,x
COc1ccc(OC)c(-c2cc(Cl)c3c(c2)CC(CNC(=O)c2cccnc2SC)O3)c1 (centres undefined),x,x,x,x,i
Cc1[nH]nc(-c2ccc(O)cc2O)c1-c1ccc(Cl)cc1,u,3%,-12%,-34%,i
COC(=O)c1ccc(CN(c2ccc(C(=O)O)c(O)c2)S(=O)(=O)c2ccc(Cl)c([N+](=O)[O-])c2)cc1,-86*,-13%,-15%,u,i
CCOC(=O)c1c(C)oc2c1cc(O)c1ccccc12,38,0%,-1%,81%,i
Cc1nc(CS(=O)c2ccc(Cl)cc2)cc(NCc2ccc(Cl)cc2Cl)n1 (centres undefined),-77*,0%,-8%,-7%,i
CCCCCCCCCCn1ccc(=N)cc1,-95*,-3%,-13%,u,i
Cc1nc2cc(C(=O)N3c4ccccc4CC3C)ccc2s1 (centres undefined),50,-1%,-10%,3%[11.3 µM],i
C/C=C(\C)C(=O)NCCN1Cc2ccccc2OC(c2ccccc2OC)C1 (centres undefined),x,x,x,x,i
COc1ccc(/C=C\c2onc(C)c2S(=O)(=O)N2CCC(C(=O)Nc3ccc(F)cc3F)CC2)cc1,x,x,-14%,x,x
C=CCn1c(O)c(C2=c3ccccc3=NC2=O)sc1=Nc1ccc(O)cc1,-50*,-6%,-22%,u,x
COc1ccccc1C(=O)Nc1nc(-c2ccc(S(=O)(=O)N3CCOCC3)cc2)cs1,u,-2%,-15%,14µM*,u
COc1cccc(CNC(=O)Cn2c(C)c3cnn(-c4ccccc4)c(=O)c3c2C)c1,x,x,-11%,-12%,i
Cc1ccccc1NC(=O)c1nnn(-c2ccc3c(c2)OCCO3)c1N,-65*,0%,-10%,45%,i
COc1ccccc1C1CN(Cc2cnn(C)c2C)Cc2ccccc2O1 (centres undefined),x,x,x,x,i
CCc1ccc(N(C2C=CS(=O)(=O)C2)S(=O)(=O)c2ccccc2)cc1 (centres undefined),u,1%,-16%,1%,i
CC(NC(=O)c1ccc(NC(=O)CC2SC(N3CCCC3)=NC2=O)cc1)c1ccc(F)cc1 (centres undefined),12,2%,-12%,0%,i
Cc1cc(=O)oc2cc(Oc3ccc([N+](=O)[O-])cc3[N+](=O)[O-])ccc12,-104*,2%,-22%,1%,u
CC1(C)S[C@H]2[C@H](NC(=O)[C@@H](N)c3ccc(O)cc3)C(=O)N2[C@@H]1C(=O)O,x,x,x,4%,x
Nc1cc(S(=O)(=O)Nc2ccc(Br)cc2)ccc1Cl,-69*,-2%,-15%,1%,i
